From PubChem BioAssay (Tox21) come the findings set out here.

Inconclusive results are not listed. A call without a number means that no potency is given here. Calls of active or inactive are those of the source. The call rests on the fitted dose curve.

Chain of 5-hydroxytryptamine receptor 2A (Homo sapiens) (P28223 whole entry, looked up): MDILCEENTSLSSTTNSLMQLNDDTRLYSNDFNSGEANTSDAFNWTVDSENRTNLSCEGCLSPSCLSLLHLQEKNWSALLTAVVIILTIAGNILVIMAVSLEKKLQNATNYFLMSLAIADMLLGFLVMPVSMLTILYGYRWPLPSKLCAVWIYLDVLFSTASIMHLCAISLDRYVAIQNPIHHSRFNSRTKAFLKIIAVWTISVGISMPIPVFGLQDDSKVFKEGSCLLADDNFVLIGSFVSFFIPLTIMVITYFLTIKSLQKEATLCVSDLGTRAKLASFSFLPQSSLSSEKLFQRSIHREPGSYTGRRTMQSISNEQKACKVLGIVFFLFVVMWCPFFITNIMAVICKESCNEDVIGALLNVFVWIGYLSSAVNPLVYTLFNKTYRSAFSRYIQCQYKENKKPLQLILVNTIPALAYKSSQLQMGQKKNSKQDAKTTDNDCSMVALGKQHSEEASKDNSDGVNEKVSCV

For the test, the target named is 5-hydroxytryptamine receptor 2A (Homo sapiens) (UniProt P28223). As to the kind of experiment: 5-hydroxytryptamine receptor 2A (HTR2A) small molecule antagonists, cell-based qHTS assay (AID 1963586). Further: nearly all actives have a fitted effect of over 45% in size. To be noted: HTR2A-CHO cells, DOI-induced calcium flux, fluorescence; series mostly up to 61.5 µM. An excerpt:
National Center for Advancing Translational Sciences [NCATS]
Division of Preclinical Innovation [DPI]
U.S. Environmental Protection Agency [EPA]
National Institutes of Environmental Health Sciences [NIEHS]
National Toxicology Program [NTP]
U.S. Food and Drug Administration [FDA]
The HTR2A receptor is a subtype of the 5-HT2 receptor that belongs to the serotonin receptor family and is a G protein-coupled receptor (GPCR). The HTR2A-CHO cell line stably expressing human 5-hydroxytryptamine receptor 2A (HTR2A) can be used for screening antagonists of interactions between 5-HT2 and its ligands. The HTR2A-CHO calcium flux assay is a homogeneous fluorescence-based assay for detecting the intracellular calcium level using FDSS kinetic plate reader system.
Tox21 Assay Protocol Summary:
HTR2A-CHO cells were dispensed at 2000 cells/3uL/well in 1536-well black-clear bottom plates using a Multidrop Dispenser. After the assay plates were incubated at a 37 C/5% CO2 incubator for 18 h, 3 uL of Dye Loading Buffer was transferred to the assay plate by a Flying Reagent Dispenser. The assay plates were incubated at 37 C for 1h. For antagonist mode, 23 nL of compounds dissolved in DMSO, positive controls or DMSO only was transferred to the assay plate by a pin tool. After 5 min incubation at room temperature, 1.5 uL of 4-Iodo-2,5-dimethoxy-alpha-methylbenzeneethanamine hydrochloride (DOI) at 4nM was added to each well. The fluorescence intensity in the plates was measured using FDSS 7000EX kinetic plate reader for 3 min at 1 sec intervals.
Take `CCCCOCCCC`: the Potency entry was “inactive”.
Consider `C=CCCC=C`, for which the Potency result was “inactive”.
Still for that read-out and setting: the entry for `Cn1cnc2c1c(=O)[nH]c(=O)n2C` is “inactive”.
Still for that read-out and setting: the same measure for `Cc1ccc(S(N)(=O)=O)cc1`: “inactive”; for `COc1cccc(Br)c1`: “inactive”.
As for `OC1OC[C@@H](O)[C@H](O)[C@H]1O` (stereo not given in full), the Potency result was “inactive”.
Take `Cc1[nH]cnc1-c1ccc(Cl)cc1`: the Potency entry is “inactive”.
Still for that read-out and setting: the same measure for `CCCCOC(=O)C(=O)OCCCC`: “inactive”.
`CC(C)c1cccc(O)c1`: the Potency entry is “inactive”.
On the same count and under the same terms, the same measure for `COC(=O)c1sccc1S(N)(=O)=O`: “inactive”.
On the same count and under the same terms, the same measure for `Cc1cccc(S(=O)(=O)O)c1C`: “inactive”; for `CC[C@]12CCCN3CCc4c(n(c5ccccc45)[C@@](O)(C(=O)OC)C1)[C@@H]32`: “inactive”.
Same read-out and setting: the same measure for `CCOC(=O)CN`: “inactive”; for `CCCCCCCO`: “inactive”; for `Cc1ccc(O)c([N+](=O)[O-])c1`: “inactive”.
In the case of `CCCCCCCCCCCCCCO`, the Potency entry is “inactive”.
On the same count and under the same terms, the same measure for `COC(=O)c1cc(Cl)c(NC(C)=O)cc1OC`: “inactive”.
Same read-out and setting: the entry for `C=CC(C)(O)CC/C=C(\C)CCC=C(C)C` (stereo not given) is “inactive”; for `COC(=O)N[C@H](C(=O)N[C@@H](Cc1ccccc1)[C@@H](O)CN(Cc1ccc(-c2ccccn2)cc1)NC(=O)[C@@H](NC(=O)OC)C(C)(C)C)C(C)(C)C` it is “inactive”; for `NC(=O)CCCCC(N)=O` it is “inactive”.
Same read-out and setting: the same measure for `CC(Cl)COP(=O)(OCC(C)Cl)OCC(C)Cl` (stereo not given): “inactive”.
`OCCCCl`: the Potency entry is “inactive”.
On the same count and under the same terms, the entry for `C[C@@H]1CCC[C@H](C)N1CCCC(O)(c1ccccc1)c1ccccn1` (stereo not given in full) is “inactive”.
Still for that read-out and setting: the entry for `Nc1ccncc1N` is “inactive”; for `Cc1nc2ccccc2s1` it is “inactive”; for `O=C(O)c1cccc(Cl)c1Cl` it is “inactive”.
The same measure, in the same setting: the same measure for `Cc1cccc(C)c1[N+](=O)[O-]`: “inactive”; for `CN(C)C(=S)SC(=S)N(C)C`: “inactive”; for `CC1(C)O[C@H]2CC(=O)OC[C@]23[C@H]2CC[C@@]4(C)[C@H](c5ccoc5)OC(=O)[C@H]5O[C@]54[C@]2(C)C(=O)C[C@@H]13`: “inactive”.
Take `NC(=O)c1ccccc1Cl`: the Potency entry is “inactive”.
On the same count and under the same terms, the entry for `Cc1oc(C)c(C(=O)Nc2ccccc2)c1C` is “inactive”.
`C=CC(=O)OCCOC1C2CCC1C1CC=CC12` (stereo not given): the activity, negative = inhibition is 14.3% [at 12.7 µM] (inactive).
Take `CCCCCCOC(=O)CC`: the Potency entry was “inactive”.
Still for that read-out and setting: the entry for `CCCCCCCC(OC)OC` is “inactive”; for `CCOC(C)(C)C` it is “inactive”; for `NCCNCCO` it is “inactive”.
Take `CCCCCCCCC(=O)OCC`: the Potency result is “inactive”.
As for `Cc1ccc(Nc2ccc(O)c3c2C(=O)c2ccccc2C3=O)cc1`, the Potency entry was “inactive”.
Still for that read-out and setting: the same measure for `CC(=O)c1ccc2ccccc2c1`: “inactive”; for `CC(C)CC(C)(N)C#N` (stereo not given): “inactive”.
